# Structures can show the parent of a compound that is named as a salt. Out of some 2,100 compounds screened, about 180 (8.6%) showed an effect of 50% or more. This is one part of a sample in which strong results are shown more often than they occur.
# Tested on: MOLM1 and UCSD/AML1 (averaged)
# Assay: cell viability relative to DMSO control (POC); higher = less growth inhibition
# Settings: 1 µM; 72 h
# Protocol: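 Primary viability screen in the 3q26 EVI1-high AML cell lines MOLM1 and UCSD/AML1 (1.5e3 cells/well, 384-well), compounds at 1 uM for 72 h. ATP CellTiter-Glo read-out given as percent of viable cells over DMSO control (POC), averaged over duplicates. DMSO was the negative control and 5 uM etoposide the positive control. This mapping covers the MicroSource Spectrum and Selleck anticancer libraries (drug names).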
row,Structure (SMILES),cell viability
1,CC(=O)Oc1cc(-c2coc3cc(OC(C)=O)c(OC(C)=O)c(OC(C)=O)c3c2=O)cc(OC(C)=O)c1OC(C)=O,93.9%
2,CC(=O)O[C@@H]1CC2C(C)(C)[C@H](O)C=C[C@]2(C)C2CC[C@@]3(C)[C@H](c4ccoc4)OC(=O)C4OC43[C@@]21C (some centres not stated),98.8%
3,O=c1c2ccccc2oc2ccccc12,101%
4,CC(=O)Nc1nc(C)c(-c2ccc(Cl)c(S(=O)(=O)NCCO)c2)s1,56.6%
5,O=C(CCNNC(=O)c1ccncc1)NCc1ccccc1,90.2%
6,"Nc1ccccc1NC(=O)c1ccc(CNC(=O)OCc2cccnc2)cc1 [Entinostat (MS-275, SNDX-275)]",12.6%
7,O=C(NCO)c1cccnc1,106%
8,Nc1ccccc1NC(=O)c1ccc(CNc2nccc(-c3cccnc3)n2)cc1 [Mocetinostat (MGCD0103)],4.85%
9,COc1c2ccoc2c(OC)c2oc(=O)ccc12,115%
10,CC(NC(=O)c1ccccc1/N=C/c1c(O)ccc2ccccc12)c1ccccc1 (configuration not stated) [Sirtinol],103%
11,CCc1cc(C(N)=S)ccn1,97.8%
12,CCc1ccc2c(O)c3c(cc2c1C(=O)OC)C(=O)c1c(O)ccc(O)c1C3=O,102%
13,NC(=O)c1ccc(I)c([N+](=O)[O-])c1 [Iniparib (BSI-201)],103%
14,C[C@H]1COC2=C1C(=O)C(=O)c1c2ccc2c1CCCC2(C)C,97.7%
15,C=C1C(=O)O[C@@H]2C[C@@]3(C)CCC[C@H](C)C3=C[C@H]12,74%
16,COc1cccc(O)c1O,110%
17,C=CCn1c(=O)c2cnc(Nc3ccc(N4CCN(C)CC4)cc3)nc2n1-c1cccc(C(C)(C)O)n1,19.2%
18,CO[C@@H](C(=O)N1Cc2[nH]nc(NC(=O)c3ccc(N4CCN(C)CC4)cc3)c2C1)c1ccccc1,13.4%
19,"CC(C(=O)O)[C@H]1CCC2C3CC=C4C[C@@H](O)CC[C@]4(C)C3CC[C@@]21C (stereo partly drawn) [3beta-HYDROXY-23,24-BISNORCHOL-5-ENIC ACID]",109%
20,CNCc1ccccc1,104%
21,C=CC1=C(C)/C(=C/c2[nH]c(Cc3[nH]c(/C=C4\NC(=O)C(C)=C4C=C)c(C)c3CCC(=O)O)c(CCC(=O)O)c2C)NC1=O,91.9%
22,C=CC(C)(O)CCC=C(C)CCC=C(C)C (mixture of isomers),93.6%

row,Structure (SMILES),cell viability
1,COc1cc(OC)c(/C=C/S(=O)(=O)Cc2ccc(OC)c(NCC(=O)O)c2)c(OC)c1,41.4%
2,NCCC(O)(P(=O)(O)O)P(=O)(O)O [Pamidronate Disodium],79.9%
3,COc1cc2c(cc1OC)Cc1cc(OC)c(OC)cc1Cc1cc(OC)c(OC)cc1C2,113%
4,CC1=CC(=O)C(C(C)C)=CC1=O,97.2%
5,CCc1c2c(nc3ccc(OC(=O)N4CCC(N5CCCCC5)CC4)cc13)-c1cc3c(c(=O)n1C2)COC(=O)[C@]3(O)CC [Irinotecan HCl Trihydrate (Campto)],15.9%
6,CC[C@@]1(O)C(=O)OCc2c1cc1n(c2=O)Cc2cc3cc(O)ccc3nc2-1,7.32%
7,CCc1c2c(nc3ccc(OC(=O)N4CCC(N5CCCCC5)CC4)cc13)-c1cc3c(c(=O)n1C2)COC(=O)[C@]3(O)CC [Irinotecan],13%
8,CC[C@@]1(O)C(=O)OCc2c1cc1n(c2=O)Cc2cc3c(CN(C)C)c(O)ccc3nc2-1 [Topotecan HCl],2.12%
9,COc1cc(/C=C/CO)ccc1O,87.7%
10,O=C(O)/C=C/C=C/c1ccc2c(c1)OCO2,109%
11,CC(=O)O[C@@H]1C[C@@]2(C)C(CC[C@@H]2C(C)=O)C2CCC3=CC(=O)CC[C@]3(C)C21 (some centres not stated),91.1%
12,CC(N)C12CC3CC(CC(C3)C1)C2 (configuration not stated),105%
13,COc1cc2c(cc1OC)C1(O)C(=O)c3ccc(O)c(C(=O)O)c3OC1CO2 (configuration not stated),101%
14,COc1ccc2c(c1OC)OC[C@@H](c1ccc(OC)c(OC)c1OC)C2,113%
15,COc1cc(C)c(C(=O)Oc2cc(C)c(C(=O)O)c(O)c2C)c(O)c1C=O,91.2%
16,C[C@H](N)C(=O)NC(Cc1ccccc1)C(=O)O (mixture of isomers),100%
17,CC1(C)CC2C1CC[C@]1(C)CCC3C(C(=O)O)CC(=O)O[C@@]32C1 (some centres not stated) [3-HYDROXY-4-(SUCCIN-2-YL)-CARYOLANE delta-LACTONE],103%
18,C[C@@H]1C(=O)O[C@H]2C[C@@]34[C@H]5C[C@@H](C(C)(C)C)[C@]36[C@@H](OC(=O)[C@@H]6O)O[C@@]4(C(=O)O5)[C@]21O,94.4%
19,COc1ccc([C@@H](C)C(=O)c2ccc(O)cc2O)cc1,112%
20,CC1(COc2ccc3c(c2)ncn3-c2ccc3cccc(N4CCC(N)CC4)c3n2)COC1,29.2%
21,C[C@@]12CCc3occc3[C@H]1CC[C@@]13C[C@@H](CC[C@H]12)[C@@](O)(CO)C3,89.6%
22,COc1c(-c2ccccc2)oc2c(ccc3occc32)c1=O,97.3%

row,Structure (SMILES),cell viability
1,O[C@H]1[C@H](O)[C@@H](O)C2OC[C@H]1O2,110%
2,COc1ccc(-c2ccc3c(N4CCOC[C@@H]4C)nc(N4CCOC[C@@H]4C)nc3n2)cc1CO,23.6%
3,COc1ccc(-c2ccc3c(N4CCOCC4)nc(N4C[C@@H](C)O[C@@H](C)C4)nc3n2)cc1CO,30.1%
4,O=C(O)C(S)C(S)C(=O)O (configuration not stated),115%
5,O=C1c2ccccc2C(=O)c2c1ccc(O)c2O,95.7%
6,COc1ccc2c(=O)c(-c3cc4c(cc3OC)OCO4)coc2c1,99.7%
7,COc1ccc(-c2c(O)c3c(OC)c4c(cc3oc2=O)OC(C)(C)C=C4)cc1,93.5%
8,CC[C@H](/C=C/[C@@H](C)[C@H]1CC[C@H]2[C@@H]3CC=C4C[C@@H](O)CC[C@]4(C)[C@H]3CC[C@]12C)C(C)C,107%
9,CC(C)=CCCC1(C)C=Cc2c(O)c3c(c(CC=C(C)C)c2O1)OC12C(=CCCC1C(C)(C)O[C@@]2(C/C=C(\C)C(=O)O)C(=O)O)C3=O (some centres not stated),103%
10,CC(C)C1=CC2=CC[C@@H]3[C@](C)(CCC[C@@]3(C)C(=O)O)[C@H]2CC1,103%
11,CC(=O)O[C@H]1C[C@@H](OC(C)=O)C(C)(C)[C@@H]2C[C@@H](OC(C)=O)[C@]3(C)[C@H](CC[C@@]4(C)[C@H](c5ccoc5)OC(=O)[C@H]5O[C@@]534)[C@@]12C,83.3%
12,COc1ccc(-c2cc(=O)c3c(O)c(OC)c(O[C@@H]4O[C@H](CO[C@@H]5O[C@@H](C)[C@H](O)[C@@H](O)[C@H]5O)[C@@H](O)[C@H](O)[C@H]4O)cc3o2)cc1,101%
13,CSCCC(N)C(=O)NC(CC(C)C)C(=O)NC(Cc1ccccc1)C(=O)O (configuration not stated),97.7%
14,CC(C)C[C@H](NC(=O)[C@@H](O)[C@H](N)Cc1ccccc1)C(=O)O [Ubenimex (Bestatin)],66.5%
15,CC(C)C[C@H](NC(=O)[C@H](Cc1ccccc1)NC(=O)c1cnccn1)B(O)O [Bortezomib (Velcade)],0.861%
16,COc1ccc(-c2cc(=O)c3c(OC)c(OC)c(OC)c(OC)c3o2)cc1OC,75.6%
17,C[C@H]1COC2(CCN(c3nc(=O)c4cc(C(F)(F)F)cc([N+](=O)[O-])c4s3)CC2)O1 (racemic) [BTZ043 racemate],83.5%
18,C[N+](C)(C)CCOP(=O)(O)OP(=O)([O-])OC[C@H]1O[C@@H](n2ccc(N)nc2=O)[C@H](O)[C@@H]1O,85.3%
19,NC(=O)c1ncn([C@@H]2O[C@H](CO)[C@@H](O)[C@H]2O)n1,94.7%
20,N=c1ccn2c(n1)O[C@H]1[C@H](O)[C@@H](CO)O[C@H]12,5.77%
21,NC(=O)c1ncn([C@@H]2O[C@H](CO)[C@@H](O)[C@H]2O)c1N,119%
22,Nc1ccn([C@@H]2O[C@H](CO)[C@@H](O)C2(F)F)c(=O)n1 [Gemcitabine HCl (Gemzar)],10.8%

row,Structure (SMILES),cell viability
1,O=c1[nH]cnc2c1ncn2[C@@H]1O[C@H](CO)[C@@H](O)[C@H]1O,109%
2,Nc1ccn([C@@H]2O[C@H](CO)[C@@H](O)[C@@H]2O)c(=O)n1,8.69%
3,Nc1ccn([C@@H]2O[C@H](CO)[C@@H](O)C2(F)F)c(=O)n1 [Gemcitabine (Gemzar)],8.79%
4,Nc1ccn([C@@H]2O[C@H](CO)[C@@H](O)[C@@H]2O)c(=O)n1 [Cytarabine],7.02%
5,COC(=O)[C@H](OC(C)=O)[C@H]1C(C)(C)[C@H](OC(C)=O)[C@@H]2CC3=C4CC(=O)O[C@@H](c5ccoc5)[C@]4(C)CC[C@@H]3[C@@]1(C)C2=O,94.8%
6,COc1cc2c(cc1OC)C(=O)OC2,103%
7,COc1ccc2c(c1)OC[C@@H](Cc1ccc(OC)c(OC)c1)[C@H]2O,96.9%
8,CC(=O)O[C@@H]1CC2C(C)(C)C(=O)C3OC3[C@]2(C)C2CC[C@@]3(C)[C@H](c4ccoc4)OC(=O)C4OC43[C@@]21C (some centres not stated),95.3%
9,CC(C)c1c(O)ccc2c1CCC1[C@@](C)(C=O)CCC[C@]21C (some centres not stated),96.4%
10,C[C@@H]1CC[C@@]2(OC1)O[C@H]1C[C@H]3[C@@H]4CC[C@@H]5C[C@@H](O)CC[C@]5(C)[C@H]4CC[C@]3(C)[C@H]1[C@@H]2C,97.4%
11,CN(NC(=O)CC(=O)NN(C)C(=S)c1ccccc1)C(=S)c1ccccc1 [Elesclomol],1.23%
12,O=C(OOC(=O)c1ccccc1)c1ccccc1,101%
13,O=C(CC(=O)c1ccccc1)c1ccccc1,80.9%
14,CCCCCCCCCCCCCCCCCCOCC(O)CO (configuration not stated),85%
15,COc1ccc(-c2coc3cc(O)ccc3c2=O)cc1,108%
16,CC12CCCC(O)(C1)C1CC(C)(C)C1CC2 (stereo not drawn) [beta-CARYOPHYLLENE ALCOHOL],111%
17,CC(=O)OC1CCC23CC1(C)CCC2C(C)(C)CC3OC(C)=O (configuration not stated),96.1%
18,CN(C)C/C=C/C(=O)Nc1cc2c(Nc3ccc(F)c(Cl)c3)ncnc2cc1O[C@H]1CCOC1 [Afatinib (BIBW2992)],52.9%
19,CCOc1cc2ncc(C#N)c(Nc3ccc(F)c(Cl)c3)c2cc1NC(=O)/C=C/CN(C)C [Pelitinib (EKB-569)],14.4%
20,COc1cc2ncnc(Nc3ccc(F)c(Cl)c3)c2cc1NC(=O)/C=C/CN1CCCCC1,50.9%
21,CCOc1cc2ncc(C#N)c(Nc3ccc(OCc4ccccn4)c(Cl)c3)c2cc1NC(=O)/C=C/CN(C)C [Neratinib (HKI-272)],14.7%
